KCNQ2 block – KCNQ2 (rat) channel inhibition; CHO-K1 KCNQ2, FluxOR thallium flux, 20 min; hits give low values; B-score at 10 µM; 310,000 compounds, 1.1% hits; AID 2156;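 active = fluorescence ratio B-score at most minus 3 library SDs, with starting brightness B-score within 2 library SDs, cut at about -5.5 in these data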
KCNQ2 pot – KCNQ2 (rat) channel potentiation | 310,000 compounds, 0.54% hits | AID 2239 | B-score at 10 µM | O88943 | CHO-K1 KCNQ2, FluxOR thallium flux fluorescence; hits give high values;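 active = fluorescence ratio B-score at least 3 SD of library B-scores, with initial fluorescence B-score within 3 of them, cut at about 5.3 in these data; same plate scores as AID 2156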;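 also: B-score of peak minus minimum over baseline fluorescence ratio after K+ and Tl+ stimulus; positive B-score means potentiation of KCNQ2 with more thallium influx and brighter signal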
Kir21 conf inh – confirmation of mouse Kir2.1 potassium channel inhibitors | Tl flux remaining, % of negative control (hits give low values), % at 10 µM | Kir2.1-expressing cells, FluxOR thallium flux fluorescence; hits give low values | shares compounds with KCNQ2 pot | AID 2032 | 2,300 compounds, 41% hits;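 active = Primary-screen hit whose thallium flux fell at least 3 control SD below untreated wells in both duplicates, with normal baseline fluorescence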;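 also: 0% = blank wells without stimulus and 100% = stimulated no-compound controls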
HEK293 ctr – alters thallium flux in parental HEK293 cells, Kir2.1 counter-screen. shares compounds with KCNQ2 pot. FluxOR signal as % of negative control (100 = no effect), % at 10 µM. FluxOR thallium flux fluorescence; 0% = unstimulated blank wells. AID 2105. 2,300 compounds, 19% hits;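 active = dye signal at least 3 control SD above or below untreated wells in both duplicates, raw fluorescence within 3, either direction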;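 also: percent is based on the flux ratio of peak minus minimum fluorescence over baseline F0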
CHO-K1 Tl ctr – alters thallium flux in parental CHO-K1 cells, KCNQ2 counter-screen. AID 2282. shares compounds with KCNQ2 pot. activity increase over 3SD of controls, % at 10 µM. 1,200 compounds, 43% hits. FluxOR thallium flux fluorescence; zero = vehicle mean+3SD, 100% = vehicle-minus-blank window;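 active = signal rise of at least 3 SD above the untreated control mean, in both duplicate wells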;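 also: counter screen of KCNQ2 potentiator hits so any rise reflects channel-independent effects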
KCNQ1 sel pot – selectivity of KCNQ2 potentiators: effect on human KCNQ1. CHO KCNQ1 stable, FluxOR thallium flux fluorescence; beyond 3SD, as % of vehicle-control signal. AID 2283. 1,200 compounds, 28% hits. shares compounds with KCNQ2 pot. activation over 3SD threshold, % at 10 µM;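 active = fluorescence ratio rise of at least 3 SD of vehicle wells above their mean, in both replicate wells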;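 also: 0% = vehicle mean plus 3 SD and 100% = vehicle minus unstimulated blank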
KCNQ2 pot conf – confirmation of rat KCNQ2 potassium channel potentiators; 1,200 compounds, 68% hits; AID 2287; shares compounds with KCNQ2 pot; potentiation, less the hit threshold, % at 10 µM; CHO-KCNQ2 cells, FluxOR thallium flux fluorescence;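 active = fluorescence ratio rising 3 SD or more over the vehicle control mean in both replicates, plus primary screen hit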;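 also: peak minus minimum thallium fluorescence divided by baseline after K/Tl stimulus; 0% = vehicle mean plus 3 SD and 100% = vehicle minus unstimulated blank difference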
Kir2-1 sel – selectivity of KCNQ2 potentiators: effect on mouse Kir2.1; shares compounds with KCNQ2 pot; HEK293 Kir2.1, FluxOR thallium flux fluorescence; activity over 3SD threshold, % at 10 µM; 1,200 compounds, 2% hits;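 active = fluorescence ratio rise of at least 3 SD above the vehicle-control mean, seen in both replicates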;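 also: 0% = vehicle mean plus 3 SD and 100% = vehicle minus no-stimulus blank window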
KCNQ2 W236L pot – potentiates the retigabine-insensitive rat KCNQ2 W236L mutant channel. shares compounds with KCNQ2 pot. CHO KCNQ2-W236L, automated patch clamp current. current increase over 3SD of negative controls (%), hits give high values, % at 25 µM. 940 compounds, 10% hits;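 active = current increase at least 3 SD of the untreated controls above them in both duplicate recordings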
Target sequence (O88943 whole entry W236L, looked up): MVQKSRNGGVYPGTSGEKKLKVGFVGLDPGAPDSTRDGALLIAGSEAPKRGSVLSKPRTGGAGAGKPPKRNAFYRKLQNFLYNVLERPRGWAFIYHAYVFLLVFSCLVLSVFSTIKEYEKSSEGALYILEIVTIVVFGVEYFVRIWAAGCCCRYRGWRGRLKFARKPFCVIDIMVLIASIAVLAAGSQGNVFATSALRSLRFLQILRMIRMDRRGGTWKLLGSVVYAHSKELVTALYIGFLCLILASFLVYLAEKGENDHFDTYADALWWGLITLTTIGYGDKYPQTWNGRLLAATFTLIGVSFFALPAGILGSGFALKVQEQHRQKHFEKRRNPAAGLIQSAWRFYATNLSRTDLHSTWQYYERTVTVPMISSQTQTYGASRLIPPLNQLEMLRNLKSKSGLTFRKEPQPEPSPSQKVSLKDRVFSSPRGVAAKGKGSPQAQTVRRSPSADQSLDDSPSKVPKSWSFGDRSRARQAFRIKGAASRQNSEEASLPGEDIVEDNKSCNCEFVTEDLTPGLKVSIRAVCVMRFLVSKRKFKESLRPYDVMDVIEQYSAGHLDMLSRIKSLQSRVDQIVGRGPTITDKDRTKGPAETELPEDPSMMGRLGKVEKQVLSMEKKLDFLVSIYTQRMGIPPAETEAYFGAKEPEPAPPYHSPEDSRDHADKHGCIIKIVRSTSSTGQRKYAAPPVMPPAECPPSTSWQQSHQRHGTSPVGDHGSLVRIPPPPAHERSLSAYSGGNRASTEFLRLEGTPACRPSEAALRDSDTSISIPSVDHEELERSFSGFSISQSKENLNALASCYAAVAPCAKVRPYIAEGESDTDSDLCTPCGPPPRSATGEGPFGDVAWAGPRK
* hit, by the source's call; i = inactive; · = no result shown. Sampled rows, rich in hits. Any-hit rate of the full collection: about 1.6%.

SMILES	KCNQ2 block	KCNQ2 pot	Kir21 conf inh	HEK293 ctr	others
O=[N+]([O-])c1c(Nc2ccccc2O)cc(Cl)c2nonc12	-15.9*	-15.9	71.0%*	46.0%*
CCCCNC(=S)NC(=O)c1ccc([N+](=O)[O-])cc1	i	8.79*	i	188.0%*	CHO-K1 Tl ctr=2.5*;KCNQ1 sel pot=14.1*;KCNQ2 pot conf=10.3*;Kir2-1 sel=-12.9;KCNQ2 W236L pot=i
c1ccc(CNc2c3ccccc3nc3ccccc23)cc1	i	1.06	23.5%*	i
C=C(C)COc1ccc(-c2nc(N)nc(C)c2-c2ccc(OC)cc2)c(O)c1	i	·	·	·
CCCCCCCn1c(=N)n(CC(O)c2ccco2)c2ccccc21 (centres undefined)	i	3.18	45.0%*	i
CS(=O)(=O)N(CC(=O)N1CCc2ccccc2C1)c1cccc(F)c1	i	·	·	·
O=C(CSc1cccc[n+]1[O-])N1CCCc2ccccc21	i	14.9*	i	i	CHO-K1 Tl ctr=-8.4;KCNQ1 sel pot=1.2*;KCNQ2 pot conf=-19.1;Kir2-1 sel=-29.9
CCOC(=O)C1=C(COC(=O)CNC(=O)c2ccc(Cl)cc2Cl)NC(=O)NC1C (centres undefined)	i	0.82	·	·
O=C(Cc1ccc([N+](=O)[O-])cc1)N/N=C/c1ccccc1F	i	0.07	·	·
CC(=O)c1ccc(NC(=O)c2ccccc2-c2ccccc2C(=O)O)cc1	i	·	·	·
Cn1c(=O)c2c(SCC(=O)c3ccccc3)nc(C3CC3)nc2n(C)c1=O	i	5.4*	i	i	CHO-K1 Tl ctr=84.2*;KCNQ1 sel pot=-14.4;KCNQ2 pot conf=2.4*;Kir2-1 sel=-23.9;KCNQ2 W236L pot=i
CC(C)(C)OC(=O)NCCc1nnc(SCc2cccc(Cl)c2)o1	i	·	26.5%*	i
COc1ccc(CCNC(=O)Oc2ccccc2)cc1OC	i	·	·	·
COc1ccc(-n2nc(C(=O)NCC(=O)N3CCN(c4cccc(Cl)c4)CC3)c3ccccc3c2=O)c(OC)c1	i	·	·	·
O=C(CSc1nnc(-c2cccnc2)n1Cc1ccco1)c1ccc(Br)cc1	i	·	67.5%*	72.5%*
CC(=O)c1sc(NC(=O)C2CSC3(C)CCC(=O)N23)nc1-c1ccccc1 (centres undefined)	i	·	·	·
COc1cccc(C(=O)NCC(c2ccco2)N2CCc3ccccc3C2)c1 (centres undefined)	i	·	·	·
Cc1ccc(S(=O)(=O)NCC2COc3ccccc3O2)cc1 (centres undefined)	i	·	·	·
COc1ccc2c(c1)O[C@H](c1ccc3c(c1)OCO3)[C@@H](OC(=O)N[C@H](C)C1CCCCC1)C2=O	i	·	·	·
CSc1nnc(NC(=O)c2nc(S(=O)(=O)Cc3ccccc3)ncc2Cl)s1	i	14.2*	i	i	CHO-K1 Tl ctr=22.7*;KCNQ1 sel pot=18.5*;KCNQ2 pot conf=83.4*;Kir2-1 sel=-47.6;KCNQ2 W236L pot=31.9%*
CC1=C(C(=O)OC2CCCCC2)C(c2cccc([N+](=O)[O-])c2)NC(=O)N1 (centres undefined)	i	1.69	·	·
CN(Cc1ccccc1F)C(=O)c1sccc1-c1ccccc1	i	·	53.5%*	i
CC(Oc1cc2oc(=O)c3c(c2cc1Cl)CCCC3)C(=O)NCCN1CCOCC1 (centres undefined)	i	3.81	·	·
O=C(Cc1ccc(Cl)cc1)NNc1c(F)c(F)cc(F)c1F	i	0.53	·	·
COc1ccc(C(=O)N2N=C(c3ccc(NS(C)(=O)=O)cc3)CC2c2cccs2)cc1 (centres undefined)	i	0.01	·	·
SMILES	KCNQ2 block	KCNQ2 pot	Kir21 conf inh	HEK293 ctr	others
O=C(/C=C/c1ccc([N+](=O)[O-])cc1)/C=C/c1ccco1	-6.07*	-6.07	i	i
COc1ccc(CCN(CC(=O)NCc2ccc(F)cc2)C(=O)c2snc(C(N)=O)c2N)cc1OC	i	0.22	·	·
CC(=O)N1CC(C)Sc2ccc(S(=O)(=O)NC(C)c3ccccc3)cc21 (centres undefined)	i	0.09	·	·
COc1ccc(C(=O)/C(=C\c2ccco2)N2C=CC=CC2=C(C#N)C#N)cc1	i	·	70.0%*	61.0%*
COCCn1c(N)c(N(Cc2ccccc2)C(=O)CSCC(=O)Nc2ccc(C)cc2)c(=O)[nH]c1=O	i	·	·	·
COc1cc(Br)cc(/C=N/NC(=O)Cc2ccccc2)c1O	i	5.29*	i	72.5%*	CHO-K1 Tl ctr=-9.9;KCNQ1 sel pot=-18.1;KCNQ2 pot conf=8.0*;Kir2-1 sel=-36.0;KCNQ2 W236L pot=i
COc1ccccc1C(=O)NNC(=O)C(=O)Nc1ccc(C)cc1	i	21.7*	i	416.5%*	CHO-K1 Tl ctr=-20.6;KCNQ1 sel pot=24.6*;KCNQ2 pot conf=46.9*;Kir2-1 sel=-16.8;KCNQ2 W236L pot=i
Cc1ccc(S(=O)(=O)N2CC=C(C(=O)NCc3ccc(F)cc3)CC2)cc1	i	0.02	·	·
CC(C(Sc1ccccc1N)c1ccccc1)[N+](=O)[O-] (centres undefined)	i	·	52.0%*	i
Cc1ccc(C(C)NC(=O)C2CCCC2)cc1C (centres undefined)	i	17.4*	i	i	CHO-K1 Tl ctr=-0.6;KCNQ1 sel pot=-67.6;KCNQ2 pot conf=54.9*;Kir2-1 sel=-36.5;KCNQ2 W236L pot=i
CC(C)n1cc(NC(=O)c2cc(-c3ccccc3)on2)cn1	i	12.1*	i	214.0%*	CHO-K1 Tl ctr=13.7*;KCNQ1 sel pot=-11.2;KCNQ2 pot conf=11.2*;Kir2-1 sel=-15.2;KCNQ2 W236L pot=i
COCCNC(=O)/C(C#N)=C/c1cccc(/C=C(\C#N)C(=O)NCCOC)c1	i	9.31*	i	i	CHO-K1 Tl ctr=-6.6;KCNQ1 sel pot=2.5*;KCNQ2 pot conf=1.3*;Kir2-1 sel=-30.2;KCNQ2 W236L pot=9.2%*
COc1ccccc1C1CC(c2cccs2)=Nc2ccccc2S1 (centres undefined)	i	·	·	·
COc1ccccc1C(=O)NNC(=O)c1ccc(Cl)cc1	i	0.04	·	·
Cc1ccc(S(=O)(=O)N(CC(=O)N(C(C)C)C(C)C)C(=O)N2CCN(C)CC2)cc1	i	0.64	·	·
CSCCC(NC(=O)COc1ccccc1)C(=O)NC1CCC(C)CC1 (centres undefined)	i	·	·	·
NC(=O)C1CCN(C(=O)COc2ccc3ccc(=O)oc3c2)CC1	i	·	·	·
COc1ccc(S(=O)(=O)N2CCSC2C)cc1C (centres undefined)	i	·	·	·
COc1ccc(Br)cc1CSC(=N)N	i	0.16	·	·
CCCOCC(O)CCc1n[nH]c(=S)n1-c1ccccc1 (centres undefined)	i	0.01	·	·
O=C(c1ccc(S(=O)(=O)N2CCOCC2)cc1)N1CCc2ccccc21	i	0.23	·	·
COc1cccc(/C(=N/O)C2CC2c2ccc(Cl)cc2)c1 (centres undefined)	i	6.66*	i	i	CHO-K1 Tl ctr=33.0*;KCNQ1 sel pot=-3.9;KCNQ2 pot conf=8.1*;Kir2-1 sel=-33.3;KCNQ2 W236L pot=i
COc1cccc(NC(=O)C2(S(=O)(=O)c3ccc(Cl)cc3)CC2)c1	i	·	·	·
COCC(C)NCc1cccc2ccccc12 (centres undefined)	i	2.46	·	·
O=C(NC1CCN(Cc2ccc3ccccc3c2)CC1)c1ccccc1	i	·	·	·

Screening results (PubChem BioAssay)
